# Only a selection was taken, and the strongest signals are over-represented in it overall.
# B1: Cohesin-hDC-ASGPR (Homo sapiens) (protein)
# chain: LDDLDAVRIKVDTVNAKPGDTVRIPVRFSGIPSKGIANCDFVYSYDPNVLEIIEIEPGDIIVDPNPDKSFDTAVYPDRKIIVFLFAEDSGTGAYAITKDGVFATIVAKVKEGAPNGLSVIKFVEVGGFANNDLVEQKTQFFDGGANVGDTTEPATPTTPVTTPTTTDDLDAASQNSKFQRDLVTLRTDFSNFTSNTVAEIQALTSQGSSLEETIASLKAEVEGFKQERQAGVSELQEHTTQKAHLGHCPHCPSVCVPVHSEMLLRVQQLVQDLKKLTCQVATLNNNASTEGTCCPVNWVEHQDSCYWFSHSGMSWAEAEKYCQLKNAHLVVINSREEQNFVQKYLGSAYTWMGLSDPEGAWKWVDGTDYATGFQNWKPGQPDDWQGHGLGGGEDCAHFHPDGRWNDDVCQRPYHWVCEAGLGQTSQESHHHHHH
# Columns and labels:
# Experiment in all cases: glycan array binding signal (z-score within array); higher = stronger binding
# Details in all cases: glycan notation: IUPAC condensed, linker removed
# [1] = target: Fuc(a1-2)Gal
# Summary of the method: (§1)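 The binding signal is a Z-score computed within each array and averaged over linkers. Arrays of the same protein sequence at different concentrations or buffers were also averaged together. Data originate from 3228 arrays in the Consortium for Functional Glycomics database, kept only where the protein sequence was available.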
# [2] = target: Fuc(a1-2)Gal(b1-4)GlcNAc(b1-6)GalNAc
# Summary of the method: as §1
# [3] = target: Fuc(a1-2)Gal3S(b1-4)GlcNAc
# Summary of the method: as §1
# [4] = target: Fuc(a1-2)Gal6S(b1-3)GlcNAc
# Summary of the method: as §1
# [5] = target: Fuc(a1-2)[Gal(a1-3)]Gal(b1-3)GlcNAc(b1-3)GalNAc
# Summary of the method: as §1
# [6] = target: Fuc(a1-2)[Gal(a1-3)]Gal(b1-3)GlcNAc(b1-6)GalNAc
# Summary of the method: as §1
# [7] = target: Fuc(a1-2)[Gal(a1-3)]Gal(b1-4)[Fuc(a1-3)]Glc
# Summary of the method: as §1
# [8] = target: Fuc(a1-2)[Gal(a1-4)]Gal(b1-4)GlcNAc
# Summary of the method: as §1
# [9] = target: Fuc(a1-2)[GalNAc(a1-3)]Gal(b1-3)GalNAc(a1-3)[Fuc(a1-2)]Gal(b1-4)GlcNAc
# Summary of the method: as §1
# [10] = target: Fuc(a1-2)[GalNAc(a1-3)]Gal(b1-3)GlcNAc(b1-2)Man(a1-3)[Fuc(a1-2)[GalNAc(a1-3)]Gal(b1-3)GlcNAc(b1-2)Man(a1-6)]Man(b1-4)GlcNAc(b1-4)GlcNAc
# Summary of the method: as §1
# [11] = target: Fuc(a1-2)[GalNAc(a1-3)]Gal(b1-4)GlcNAc(b1-2)Man
# Summary of the method: as §1
# [12] = target: Fuc(a1-2)[GalNAc(a1-3)]Gal(b1-4)GlcNAc(b1-3)Gal(b1-4)GlcNAc(b1-3)Gal(b1-4)GlcNAc
# Summary of the method: as §1
# [13] = target: Fuc(a1-2)[GalNAc(a1-4)]Gal(b1-4)GlcNAc
# Summary of the method: as §1
# [14] = target: Fuc(a1-3)[Gal(b1-4)]GlcNAc(b1-2)Man(a1-3)[Fuc(a1-3)[Gal(b1-4)]GlcNAc(b1-2)Man(a1-6)]Man(b1-4)GlcNAc(b1-4)[Fuc(a1-6)]GlcNAc
# Summary of the method: as §1
# [15] = target: Fuc(a1-3)[Gal(b1-4)]GlcNAc(b1-3)GalNAc
# Summary of the method: as §1
# [16] = target: Gal(a1-3)Gal(b1-3)GlcNAc(b1-6)GalNAc
# Summary of the method: as §1
# [17] = target: Gal(a1-3)Gal(b1-3)[Fuc(a1-4)]GlcNAc(b1-2)Man(a1-3)[Gal(a1-3)Gal(b1-3)[Fuc(a1-4)]GlcNAc(b1-2)Man(a1-6)]Man(b1-4)GlcNAc(b1-4)GlcNAc
# Summary of the method: as §1
# [18] = target: Gal(a1-3)Gal(b1-4)Glc
# Summary of the method: as §1
# [19] = target: Gal(a1-3)Gal(b1-4)GlcNAc(b1-3)GalNAc
# Summary of the method: as §1
# [20] = target: Gal(b1-3)GlcNAc(b1-3)Gal(b1-4)GlcNAc(b1-2)[Gal(b1-3)GlcNAc(b1-3)Gal(b1-4)GlcNAc(b1-6)]Man(a1-6)[Gal(b1-3)GlcNAc(b1-3)Gal(b1-4)GlcNAc(b1-2)Man(a1-3)]Man(b1-4)GlcNAc(b1-4)[Fuc(a1-6)]GlcNAc
# Summary of the method: as §1
# [21] = target: Gal(b1-4)GlcNAc(b1-2)Man(a1-3)[Gal(b1-4)GlcNAc(b1-2)Man(a1-6)]Man(b1-4)GlcNAc(b1-4)GlcNAc
# Summary of the method: as §1
# [22] = target: Gal(b1-4)GlcNAc(b1-2)[Gal(b1-4)GlcNAc(b1-4)]Man(a1-3)[Gal(b1-4)GlcNAc(b1-2)[Gal(b1-4)GlcNAc(b1-6)]Man(a1-6)]Man(b1-4)GlcNAc(b1-4)GlcNAc
# Summary of the method: as §1
# [23] = target: Gal(b1-4)GlcNAc(b1-2)[Gal(b1-4)GlcNAc(b1-6)]Man(a1-6)[Gal(b1-4)GlcNAc(b1-2)Man(a1-3)]Man(b1-4)GlcNAc(b1-4)[Fuc(a1-6)]GlcNAc
# Summary of the method: as §1
# [24] = target: Gal(b1-4)GlcNAc(b1-3)Gal(b1-4)GlcNAc(b1-2)[Gal(b1-4)GlcNAc(b1-3)Gal(b1-4)GlcNAc(b1-6)]Man(a1-6)[Gal(b1-4)GlcNAc(b1-3)Gal(b1-4)GlcNAc(b1-2)Man(a1-3)]Man(b1-4)GlcNAc(b1-4)GlcNAc
# Summary of the method: as §1
# [25] = target: Gal3S(b1-3)[Fuc(a1-4)]GlcNAc
# Summary of the method: as §1
binder,measurement,setting,value
B1,glycan array binding signal (z-score),[1],-0.306
same,glycan array binding signal (z-score),[2],2.81
same,glycan array binding signal (z-score),[3],-0.377
same,glycan array binding signal (z-score),[4],-0.246
same,glycan array binding signal (z-score),[5],-0.407
same,glycan array binding signal (z-score),[6],2.85
same,glycan array binding signal (z-score),[7],-0.481
same,glycan array binding signal (z-score),[8],-0.495
same,glycan array binding signal (z-score),[9],3.55
same,glycan array binding signal (z-score),[10],2.83
same,glycan array binding signal (z-score),[11],2.03
same,glycan array binding signal (z-score),[12],1.93
same,glycan array binding signal (z-score),[13],3.15
same,glycan array binding signal (z-score),[14],-0.501
same,glycan array binding signal (z-score),[15],-0.391
same,glycan array binding signal (z-score),[16],2.9
same,glycan array binding signal (z-score),[17],-0.322
same,glycan array binding signal (z-score),[18],-0.483
same,glycan array binding signal (z-score),[19],-0.475
same,glycan array binding signal (z-score),[20],0.077
same,glycan array binding signal (z-score),[21],-0.447
same,glycan array binding signal (z-score),[22],-0.517
same,glycan array binding signal (z-score),[23],-0.504
same,glycan array binding signal (z-score),[24],1.87
same,glycan array binding signal (z-score),[25],-0.306
